Results filed as inconclusive are left out. The source made the active and inactive calls.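 The calls were made as follows, unless noted: active = viability at or below 30% in both replicate assays; inconclusive = viability at or below 30% in just one of the two assays; inactive = the rest.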

The source of these data is PubChem BioAssay.

Test [1] in a line: Her2 expression decrease, cell viability multiplex – SKBR3 breast tumor cells, AlphaScreen, ATP viability, primary screen (AID 461;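 active = Her2 level under about 52% in both replicate screens, with viability over 70% of control, limit read from the data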;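 as to Her2 level: lower value means less Her2 protein in the cells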;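 as to viability: percent of carrier control wells set as 100% viability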). The settings on record: SKBR3 Her2 protein level, 18-24 h, measured here: SKBR3 viability, ATP luminescence, at 10 µM. (In general: In Alpha technology, singlet oxygen from a donor bead excites a nearby acceptor bead.)
Test [2] concerns the target Receptor tyrosine-protein kinase erbB-2 (Homo sapiens) (UniProt P04626). The test is described as above. The settings on record: 18-24 h, at 10 µM, stronger effect = lower value.
Test [3] in a line: reduced viability of SK-BR-3 breast cancer cells – cell-based, 24 h, human, pilot screen (AID 572;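 active = viability at or below 10% of carrier control in both of two separate runs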;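 also: compound exposure lasted between 18 and 24 h rather than exactly 24 h; 100% = carrier-treated control wells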). The conditions noted are these: SK-BR-3 viability, CellTiter-Glo luminescence, at 10 µM, stronger effect = lower value. (ATP-based viability assays read luminescence as a measure of living cells.)
Test [4] in a line: HUVEC growth inhibition – cell-based, human, primary screen (AID 575).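 Also: 100% = median of untreated cell wells with 0.1% DMSO on each plate.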 The conditions noted are these: HUVEC proliferation, CellTiter-Glo luminescence, 72 h; at 10 µM; stronger effect = lower value.
The nature of test [5]: H69AR cell proliferation blockers – human, duplicate replicates, primary screen (AID 580;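 active = viability at or under a set limit in both replicates, limit being median viability minus 3 SD, cut at about 48% in these data, passing the limit was not always enough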;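 also: 100% = mean luminescence of untreated wells and 0% = no signal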). The settings on record: H69AR lung tumor cells viability, ATP luminescence, 72 h; at 10 µM; stronger effect = lower value.
Test [6] is described as follows: MRP1 drug-resistance reversers in H69AR cells – cell-based, doxorubicin co-treatment, pilot screen (AID 601;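 active = viability loss from added drug above about 55%, and viability with drug at most 40%, in both replicates, limit read from the data, passing the limit was not always enough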). The settings on record: CellTiter-Glo, 72 h, at 10 µM; for differential viability (reversal): stronger effect = higher value.
A short description of test [7]: yeast transport mutant growth inhibition pilot in 384-well plates, post-Golgi transport modulator project (AID 636; in the data active = inhibition above about 31%). The settings on record: absorbance 615 nm, about 18 h, stronger effect = higher value.
Test [8] in a line: growth suppression of yeast trafficking mutant, preliminary HTS, modulators of trafficking downstream of Golgi apparatus project, 1536-format plate, OD 615 nm (AID 637; in the data active = inhibition above about 30%). The conditions noted are these: yeast transport mutant growth, absorbance 615 nm, 18 h; stronger effect = higher value.
The nature of test [9]: S. cerevisiae growth inhibition in permissive medium (OD615), pilot counter-assay for S. cerevisiae lifespan shortening project, permissive growth control (AID 705;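 active = growth inhibition above 25% in both replicates, a cutoff set 3 SD above the mean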). The settings on record: OD615, 24 h, at 10 µM, stronger effect = higher value.
The nature of test [10]: S. cerevisiae growth inhibition in restrictive medium, OD615, pilot screen, restrictive growth control, yeast lifespan reduction project (AID 706;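 active = growth inhibition above a set limit, 3 SD over mean compound inhibition, in both replicates, cut at about 43% in these data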;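 also: modified DeaD lifespan yeast strain shifted to restrictive glucose medium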). The settings on record: OD615, 48 h, at 10 µM, stronger effect = higher value.
Test [11] can be described thus: doxorubicin toxicity protection in MRP-1 cells – H69AR cells, CellTiter-Glo, duplicate, MRP-1 activator project, pilot screen (AID 807;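 active = viability increase at or above a cutoff of the median across tested compounds plus 3 SD, cut at about 8.5% in these data, passing the limit was not always enough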;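 also: compound pretreatment 18-22 h then 72 h combined with doxorubicin; 0% = doxorubicin alone and 100% = vehicle without doxorubicin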). The settings on record: H69AR viability with doxorubicin, CellTiter-Glo luminescence; at 10 µM; stronger effect = higher value.
The nature of test [12]: viability of HCT116 without oncogenic beta-catenin – human colon tumor cells, pilot screen (AID 823;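 active = cell viability at or below a set limit in both duplicate runs, the limit being the all-compound median minus 4 SD, cut at about 23% in these data, passing the limit was not always enough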;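 also: 0% = wells killed by 20 µM Hyamine and 100% = untreated DMSO cell wells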). The settings on record: HCT116 beta-catenin knockout viability, CellTiter-Glo, 60 h; at 10 µM; stronger effect = lower value.
Test [13] in a line: viability of PTEN-null HCT116 cells – cell-based, HCT116 clonal line, CellTiter-Glo, pilot screen (AID 824;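 active = viability at or below 27.92% in each of two runs, the all-compound median minus 4 SD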;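 also: 0% = 20 µM Hyamine control and 100% = vehicle cell control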). The settings on record: HCT116 PTEN-deleted viability, 60 h, at 10 µM, stronger effect = lower value.
Test [14] in a line: RAM pathway blockade in budding yeast – dse1pr::URA3 reporter, 5-FOA selection, pilot screen (AID 869;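 active = inhibition over a set limit, the all-compound mean plus 3 SD, in both replicate runs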;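 also: 0% = DMSO wells with no growth and 100% = 10 µM 1-NA-PP1 with full growth; RAM network block rescues cells from 5-FOA so hits raise OD615 growth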). The conditions noted are these: S. cerevisiae dse1pr::URA3 5-FOA growth, OD615, 2 d; at 10 µM; stronger effect = higher value; strain carries analog-sensitive mutant Cbk1 kinase.
The nature of test [15]: RAM signaling pathway blockade in yeast – S. cerevisiae, Pdr1DBD-CYC8 efflux-inhibited sensitized strain, primary screen (AID 1298;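 active = RAM network inhibition above 8.4% in each of two replicates, 3 SD over the compound average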;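 also: 0% = DMSO untreated cells without growth and 100% = 10 µM 1-NA-PP1 full growth; higher means more yeast growth rescued from 5-FOA killing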). The settings on record: S. cerevisiae cbk1-as DSE1-URA3 strain, 5-FOA growth OD615, 2 d; at 50 µM; stronger effect = higher value.
[16] abbreviates: H69AR cells + 2 uM doxorubicin, measured here: viability with 2 uM doxorubicin, stronger effect = lower value.
[17] abbreviates: H69AR cells, compound alone cytotoxicity.

Chain of Receptor tyrosine-protein kinase erbB-2 (Homo sapiens) (P04626 whole entry, looked up): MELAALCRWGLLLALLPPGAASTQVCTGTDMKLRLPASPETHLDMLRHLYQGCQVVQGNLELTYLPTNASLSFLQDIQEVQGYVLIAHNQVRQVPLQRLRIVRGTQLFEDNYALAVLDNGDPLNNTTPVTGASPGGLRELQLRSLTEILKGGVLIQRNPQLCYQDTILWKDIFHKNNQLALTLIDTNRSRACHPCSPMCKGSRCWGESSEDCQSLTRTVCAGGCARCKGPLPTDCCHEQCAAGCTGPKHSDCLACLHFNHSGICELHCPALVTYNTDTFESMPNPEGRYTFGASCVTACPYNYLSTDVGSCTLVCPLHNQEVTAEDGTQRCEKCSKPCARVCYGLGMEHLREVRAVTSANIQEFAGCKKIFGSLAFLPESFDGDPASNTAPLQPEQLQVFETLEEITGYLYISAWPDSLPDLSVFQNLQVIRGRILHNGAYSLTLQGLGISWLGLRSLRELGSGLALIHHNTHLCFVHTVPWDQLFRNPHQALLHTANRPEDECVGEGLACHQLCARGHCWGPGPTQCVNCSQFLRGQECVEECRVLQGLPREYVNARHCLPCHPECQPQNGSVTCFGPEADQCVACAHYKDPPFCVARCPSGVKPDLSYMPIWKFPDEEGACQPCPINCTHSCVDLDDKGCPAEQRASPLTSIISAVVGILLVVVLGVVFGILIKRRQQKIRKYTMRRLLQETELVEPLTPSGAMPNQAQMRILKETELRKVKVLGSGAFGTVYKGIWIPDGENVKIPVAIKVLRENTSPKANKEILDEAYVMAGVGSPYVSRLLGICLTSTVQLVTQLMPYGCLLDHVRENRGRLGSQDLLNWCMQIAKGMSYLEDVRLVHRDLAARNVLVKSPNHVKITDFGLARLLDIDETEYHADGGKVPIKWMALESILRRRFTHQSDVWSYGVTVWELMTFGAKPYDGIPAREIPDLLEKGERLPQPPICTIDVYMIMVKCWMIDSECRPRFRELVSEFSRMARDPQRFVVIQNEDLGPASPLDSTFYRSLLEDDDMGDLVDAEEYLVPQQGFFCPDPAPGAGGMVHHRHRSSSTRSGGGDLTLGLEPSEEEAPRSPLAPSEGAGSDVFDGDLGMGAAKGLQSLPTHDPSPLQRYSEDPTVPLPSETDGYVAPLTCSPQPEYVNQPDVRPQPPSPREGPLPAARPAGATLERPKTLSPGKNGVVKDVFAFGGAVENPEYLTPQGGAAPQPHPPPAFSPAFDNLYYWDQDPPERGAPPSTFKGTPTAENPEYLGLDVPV

One may read the viability as a read-out of living cells in per cent, often relative to untreated cells. A word on the inhibition: it is the drop in the measured response relative to a control, in per cent. Take `O=C(Nc1nnc(-c2ccc(Cl)cc2)o1)C1CCCCC1`: the viability in test [1] was 87.5%; in [3], 87.5% (inactive); in test [4], 67% (inactive); in [5], 69.2% (inactive); in test [6] (setting [16]), 86.5%; in [6] (setting [17]), 69.2%. In addition, the viability was 54.2% (inactive) in test [12] and 58.2% (inactive) in test [13]. For the same molecule, the Her2 level in test [2] was 99% (inactive). The differential viability (reversal) in test [6] (H69AR cells + 2 uM doxorubicin) is -17.3% (inactive). In addition, the results for the inhibition in test [7], in test [8] and in [14] were -7.2% (inactive), -2.33% (inactive) and 1.51% (inactive), respectively. The growth inhibition in test [9] was 4.85% (inactive); in [10], 8.62% (inactive). Moreover, the viability increase in test [11] was -1.38% (inactive). For the same molecule, the RAM network inhibition in test [15] is 1.36% (inactive).

With `Cc1cccc(NC(=O)c2ccccc2O)c1C`, the viability is 60% in test [1]; 60% (inactive) in [3]; 59.2% (inactive) in [4]; 93.3% (inactive) in test [5]; 88.4% in [6] (setting [16]); 93.3% in [6] (setting [17]). The viability is 86.5% (inactive) in [12] and 86.3% (inactive) in test [13]. Besides, the Her2 level in test [2] is 75.5% (inactive). Besides, the differential viability (reversal) in [6] (H69AR cells + 2 uM doxorubicin) was 4.91% (inactive). Further, the inhibition in test [7] was -5.95% (inactive); in [8], -3.61% (inactive); in test [14], 1.33% (inactive). The growth inhibition in test [9] was 2.66% (inactive); in test [10], 1.19% (inactive). In addition, the viability increase in test [11] was -1.89% (inactive). Further, in test [15], the RAM network inhibition was 2.03% (inactive).

As to `Cc1[nH]nc2c1C(=O)CC(C)(C)C2`, the viability was 95.5% in [1]; 95.5% (inactive) in [3]; 100% (inactive) in [4]; 89% (inactive) in [5]; 83.7% in test [6] (setting [16]); 89% in test [6] (setting [17]). Further, the values for the viability in [12] and in test [13] were 95.8% (inactive) and 94% (inactive), respectively. Moreover, in [2], the Her2 level is 100% (inactive). Besides, in test [6] (H69AR cells + 2 uM doxorubicin), the differential viability (reversal) was 5.23% (inactive). For the same molecule, the inhibition in [7] was -1.67% (inactive); in test [8], -10.3% (inactive); in test [14], 1.44% (inactive). In addition, the values for the growth inhibition in [9] and in [10] were 2.65% (inactive) and -3.72% (inactive), respectively. For the same molecule, the viability increase in test [11] was -4.31% (inactive). For the same molecule, the RAM network inhibition in test [15] is 1.23% (inactive).

Turning to `Cc1cccc(NC(=O)Nc2cccc(C#N)c2)n1`, the viability was 100% in test [1]; 100% (inactive) in [3]; 63.2% (inactive) in test [4]; 84% (inactive) in test [5]; 87.5% in test [6] (setting [16]); 84% in [6] (setting [17]). Moreover, the viability is 43.5% (inactive) in test [12] and 46% (inactive) in test [13]. Moreover, in test [2], the Her2 level was 66.5% (inactive). Besides, the differential viability (reversal) in [6] (H69AR cells + 2 uM doxorubicin) was -3.47% (inactive). The figures for the inhibition in [7], in [8] and in test [14] were 0.38% (inactive), 3.67% (inactive) and 3.24% (inactive), respectively. Further, the growth inhibition in test [9] is -8.45% (inactive); in test [10] it was 0.81% (inactive). Moreover, in [11], the viability increase was -4.03% (inactive). Besides, in test [15], the RAM network inhibition is 2.88% (inactive).

Turning to `CCCCN(C)C(=O)c1ccc(CS(=O)(=O)c2ccccc2C)o1`, the viability in [1] was 93%; in test [3], 93% (inactive); in test [4], 120% (inactive); in test [5] it was 81.3% (inactive); in [6] (setting [16]), 87.2%; in test [6] (setting [17]), 81.3%. Moreover, the viability was 93.8% (inactive) in [12] and 91.7% (inactive) in test [13]. Besides, the Her2 level in test [2] was 86.5% (inactive). Moreover, the differential viability (reversal) in test [6] (H69AR cells + 2 uM doxorubicin) was -5.93% (inactive). The results for the inhibition in test [7], in test [8] and in test [14] were 1.28% (inactive), -2.17% (inactive) and -0.45% (inactive), respectively. Moreover, the growth inhibition in test [9] was 6.16% (inactive); in [10] it was 14.7% (inactive). Moreover, in test [11], the viability increase was -1.67% (inactive). The RAM network inhibition in [15] is 3.61% (inactive).

Consider `COc1cccc(-c2nc3n(n2)C(c2cccs2)C(C(=O)Nc2cccnc2)=C(C)N3)c1` (stereo not drawn), for which the viability in test [1] is 78%; in [3] it was 78% (inactive); in test [4], 83.2% (inactive); in [5], 101% (inactive); in test [6] (setting [16]), 107%; in [6] (setting [17]), 101%. The results for the viability in [12] and in test [13] were 87.2% (inactive) and 93% (inactive), respectively. The Her2 level in [2] is 79% (inactive). The differential viability (reversal) in [6] (H69AR cells + 2 uM doxorubicin) was -5.46% (inactive). For the same molecule, the inhibition is -2.93% (inactive) in test [7], -0.67% (inactive) in [8] and -0.145% (inactive) in [14]. Moreover, the growth inhibition in test [9] is -13.1% (inactive); in test [10] it was -6.04% (inactive). Also, the viability increase in test [11] was -2.26% (inactive). Further, in test [15], the RAM network inhibition was 5.84% (inactive).

Regarding `COC(=O)COc1cccc(NC(=O)COc2ccccc2)c1`, the viability was 99.5% in test [1]; 99.5% (inactive) in test [3]; 90.7% (inactive) in test [4]; 96.5% (inactive) in test [5]; 93.2% in test [6] (setting [16]); 96.5% in test [6] (setting [17]). For the same molecule, the values for the viability in [12] and in [13] were 97.2% (inactive) and 93.7% (inactive), respectively. Moreover, in test [2], the Her2 level was 122% (inactive). In addition, in [6] (H69AR cells + 2 uM doxorubicin), the differential viability (reversal) was 3.21% (inactive). Further, the inhibition in [7] was -0.13% (inactive); in test [8], -7.33% (inactive); in test [14], 1.66% (inactive). Besides, the growth inhibition in [9] was -12.5% (inactive); in test [10] it was 3.51% (inactive). Moreover, the viability increase in test [11] was -0.74% (inactive). In [15], the RAM network inhibition is 2.45% (inactive).

Consider `COC(=O)c1ccc(-c2nn(C)c(=O)c3ccccc23)cc1`, for which the viability was 93.5% in test [1]; 93.5% (inactive) in test [3]; 83.8% (inactive) in [4]; 94.6% (inactive) in [5]; 86.9% in test [6] (setting [16]); 94.6% in test [6] (setting [17]). For the same molecule, the viability in [12] is 94.3% (inactive); in test [13], 91% (inactive). For the same molecule, the Her2 level in test [2] was 99.5% (inactive). Also, the differential viability (reversal) in test [6] (H69AR cells + 2 uM doxorubicin) was 7.75% (inactive). Also, the values for the inhibition in test [7], in [8] and in test [14] were -5.33% (inactive), 4.17% (inactive) and 0.79% (inactive), respectively. In addition, the growth inhibition in [9] is 3.78% (inactive); in test [10], 6.35% (inactive). The viability increase in test [11] was -2.27% (inactive). Besides, the RAM network inhibition in test [15] is -1.8% (inactive).

Regarding `CC1CCCCN1CCNC(=O)c1ccc2c(=O)n(CCc3ccccc3)c(=O)[nH]c2c1` (stereo not drawn), the viability in test [1] was 91%; in [3] it was 91% (inactive); in [4], 53.6% (inactive); in test [5] it was 93.5% (inactive); in test [6] (setting [16]) it was 80.8%; in test [6] (setting [17]) it was 93.5%. Further, the viability in test [12] was 76.9% (inactive); in test [13], 73.4% (inactive). Besides, the Her2 level in test [2] was 72.5% (inactive). The differential viability (reversal) in test [6] (H69AR cells + 2 uM doxorubicin) is 12.7% (inactive). The results for the inhibition in test [7], in [8] and in test [14] were -5% (inactive), 1.17% (inactive) and 1.27% (inactive), respectively. Further, the growth inhibition in [9] is -23.3% (inactive); in [10], -18.5% (inactive). Further, in test [11], the viability increase is -4.81% (inactive). The RAM network inhibition in [15] was 8.68% (inactive).
